Data on 21 molecules can be found in ChEMBL document CHEMBL3433997, “St. Jude Leishmania screening dataset” (2016).

Common to all, as to type: functional
Assay [1] concerns the target Solute carrier family 2, facilitated glucose transporter member 1 (Homo sapiens) (UniProt P11166). Briefly: ST_JUDE_LEISH: Cytotoxicity at 2uM final concentration against transgenic Leishmania Mexicana promastigotes LmGLUT1 that are glucose transport deficient and complemented with the human glucose transporter GLUT1. Activity is measured by DNA content using SYBR green in vitro.

The target of assay [2] is Hexose transporter 1 (Plasmodium falciparum) (UniProt O97467). Briefly: ST_JUDE_LEISH: Cytotoxicity at 2uM final concentration against transgenic Leishmania Mexicana promastigotes LmPfHT that are glucose transport deficient and complemented with the Plasmodium falciparum hexose transporter. Activity is measured by DNA content using SYBR green in vitro.
Assay [3] has as its target Glucose transporter (Leishmania mexicana) (UniProt O61059). Briefly: ST_JUDE_LEISH: Cytotoxicity at 2uM final concentration against transgenic Leishmania Mexicana promastigotes LmGT2 that are glucose transport deficient and complemented with the L. Mexicana glucose transporter 2. Activity is measured by DNA content using SYBR green in vitro.

Solute carrier family 2, facilitated glucose transporter member 1 (Homo sapiens), sequence (P11166 whole entry): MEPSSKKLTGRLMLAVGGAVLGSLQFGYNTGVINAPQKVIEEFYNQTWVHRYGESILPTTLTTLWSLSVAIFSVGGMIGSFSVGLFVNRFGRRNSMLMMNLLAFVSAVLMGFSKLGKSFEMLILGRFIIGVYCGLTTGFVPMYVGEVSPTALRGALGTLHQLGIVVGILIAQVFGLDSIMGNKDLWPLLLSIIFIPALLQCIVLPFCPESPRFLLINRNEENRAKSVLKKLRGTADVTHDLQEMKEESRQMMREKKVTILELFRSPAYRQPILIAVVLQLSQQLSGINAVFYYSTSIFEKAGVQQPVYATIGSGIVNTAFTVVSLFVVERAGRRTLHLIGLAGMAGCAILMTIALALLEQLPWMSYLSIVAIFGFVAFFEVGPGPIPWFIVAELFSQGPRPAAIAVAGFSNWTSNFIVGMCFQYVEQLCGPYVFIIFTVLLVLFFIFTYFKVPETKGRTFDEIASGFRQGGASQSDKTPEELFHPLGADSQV

Regarding `Cc1cc(C)c(NC(=O)N[C@H]2CCN(CCCCCNC(=O)/C=C/c3ccc(Cl)c(Cl)c3)C2)c(C)c1`, the figures for the inhibition in assay [1], in assay [2] and in assay [3] were -0.8%, -0.95% and 1.3%, respectively.

In the case of `O=C(Nc1ccc(-c2nc3ccccc3[nH]2)cc1)c1ccc(Cl)s1`, the inhibition in assay [1] was found to be 3.19%; in assay [2], 2.35%; in assay [3], 1.71%.

`Cc1cc(O)c2c(c1)OC(C)(C)C=C2C1=CCN(Cc2ccccc2)CC1`: the values for the inhibition in assay [1], in assay [2] and in assay [3] were 5.82%, 6.87% and 5.88%, respectively.

With `COc1ccc(NC(=O)CCNc2cc(C)nc(NCCc3ccccc3)n2)cc1`, the inhibition in assay [1] is 4.71%; in assay [2], 4.04%; in assay [3] it was 2.42%.

On to `OC(c1ccccc1)C1CN(Cc2ccccc2)CCC1(O)c1ccccc1` (stereo not drawn), for which the inhibition in assay [1] was 8.06%; in assay [2] it was 7.93%; in assay [3], 7%.

For the molecule `CCN(CC)CCNc1c2ccc(Cl)cc2nc2ccc(OC)nc12`, the inhibition in assay [1] came to 3.46%; in assay [2] it was 3.09%; in assay [3], 3.99%.

Take `Cc1nc(C)c(-c2ccc(Oc3ccc(Cl)cc3Cl)cc2)c(O)c1Br`: the inhibition in assay [1] is -1.34%; in assay [2] it was -0.13%; in assay [3] it was 0.66%.

`COc1ccc(-c2cc3ncnc(N4CCN(CCN5CCCC5)CC4)c3s2)cc1`: the inhibition in assay [1] came to 2.34%; in assay [2] it was 0.99%; in assay [3], 0.9%.

In the case of `Cn1nc(-c2ccc(NC(=O)Nc3cc(C(F)(F)F)cc(C(F)(F)F)c3)c(F)c2)c2cnc(NCCN3CCOCC3)nc21`, the inhibition was 2.68% in assay [1], 2.48% in assay [2] and 3.49% in assay [3].

Regarding `Cc1nc(C)c(-c2ccc(Oc3ccc(Cl)c(Cl)c3)cc2)c(O)c1Br`, the inhibition in assay [1] was 0.19%; in assay [2], 0.11%; in assay [3], 0.06%.

As for `Cc1ccc(Cn2nc(Cl)c(N3CCCNCC3)cc2=O)cc1NC(=O)Nc1ccc(-c2ccccc2)cc1`, the inhibition is -1.89% in assay [1], 1.72% in assay [2] and -1.28% in assay [3].

For the molecule `O=C(Nc1cccc(F)c1)c1ccc(C(=O)NC2CCN(CC3CCCCC3)C2)cc1` (stereo not drawn), the inhibition in assay [1] was determined as 11.1%; in assay [2] it was 9.73%; in assay [3], 8.76%.

Take `COc1ccc2c(c1)CC(CNC[C@H](O)c1cccc(Cl)c1)CC2` (stereo partly drawn): the values for the inhibition in assay [1], in assay [2] and in assay [3] were -1.38%, 0.78% and 1%, respectively.

Take `O=S(=O)(Nc1ccc(CCN2CCC(N3CCCCC3)CC2)cc1)c1ccc(Cl)cc1`: the inhibition in assay [1] amounted to 1.32%; in assay [2], 2.6%; in assay [3] it was 2.94%.

As for `CCCc1cc(Cc2cnc(N)nc2N)cc(CCC)c1OCCCCC(=O)OCC`, the inhibition in assay [1] turned out to be 6.48%; in assay [2], 2.3%; in assay [3], 1.54%.

Regarding `COc1ccc(C2CCN(C#N)C2)cc1OC1CCCC1` (stereo not drawn), the values for the inhibition in assay [1], in assay [2] and in assay [3] were 17%, 17.2% and 11.1%, respectively.

Turning to `CC(CN1CCN(C)CC1)C(=O)Nc1ccc(-c2ccc(-c3nc4cc(C(F)(F)F)ccc4[nH]3)cc2)cc1` (stereo not drawn), the inhibition in assay [1] stood at 6.67%; in assay [2] it was 4.86%; in assay [3] it was 2.49%.

Take `N#Cc1ccc(N(CCOC(=O)c2ccc(Br)s2)Cc2ccccc2C(F)(F)F)cc1C(F)(F)F`: the values for the inhibition in assay [1], in assay [2] and in assay [3] were 1.7%, 4.9% and 3.28%, respectively.

Turning to `N=C(/N=C(/NCCCCCCN/C(=N\C(=N)Nc1ccc(Cl)cc1)N1CCOCC1)N1CCOCC1)Nc1ccc(Cl)cc1`, the inhibition in assay [1] stood at 10.5%; in assay [2], 9.54%; in assay [3] it was 9.37%.

Regarding `CCCCOP(=O)(COc1ccc(CCN(CC(O)COc2cccc3[nH]c4ccccc4c23)CC(O)COc2cccc3[nH]c4ccccc4c23)cc1)C1CCCCC1` (stereo not drawn), the inhibition in assay [1] was 3.64%; in assay [2], 0.57%; in assay [3], 0.82%.

On to `COc1ccc2nccc([C@@H](O)CN3CCC(NCc4nc5ccccc5s4)CC3)c2c1`, for which the results for the inhibition in assay [1], in assay [2] and in assay [3] were 4.29%, 6.41% and -0.69%, respectively.

A word on the inhibition: it is the change of the read-out against control, counted positive when it falls.
